From PubChem
Shown are actives, neighbours in structure and some others; about 19% of the full set was active somewhere.
TDP1 cell CPT: growth inhibition of DT40 Tdp1-/-;hTDP1 cells with camptothecin (screen for TDP1 inhibitors); chicken DT40 Tdp1-/-;hTDP1 cells + 20 nM CPT, ATP luminescence, 48 h; Potency, µM (highest dose often 46.2 µM), usual class: inhibitors; actives 12% (n = 420,000); AID 686979; note: nearly all actives have a fitted effect of over 55% in size
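Cell growth measured by CellTiter-Glo luminescence after a minimum 48 h, 37 C compound exposure with 20 nM CPT in Tdp1-knockout DT40 cells stably expressing hTDP1, seeded 400/well; qHTS titration format.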
ASM inhibitor: human S-ASM enzyme inhibition; placental ASM, HMU-PC fluorogenic substrate, 60 min; Potency, µM (top dose mostly 57.5 µM), usual class: inhibitors; actives 0.006% (n = 340,000); AID 504937
Target sequence (P17405 47-631 limits assumed): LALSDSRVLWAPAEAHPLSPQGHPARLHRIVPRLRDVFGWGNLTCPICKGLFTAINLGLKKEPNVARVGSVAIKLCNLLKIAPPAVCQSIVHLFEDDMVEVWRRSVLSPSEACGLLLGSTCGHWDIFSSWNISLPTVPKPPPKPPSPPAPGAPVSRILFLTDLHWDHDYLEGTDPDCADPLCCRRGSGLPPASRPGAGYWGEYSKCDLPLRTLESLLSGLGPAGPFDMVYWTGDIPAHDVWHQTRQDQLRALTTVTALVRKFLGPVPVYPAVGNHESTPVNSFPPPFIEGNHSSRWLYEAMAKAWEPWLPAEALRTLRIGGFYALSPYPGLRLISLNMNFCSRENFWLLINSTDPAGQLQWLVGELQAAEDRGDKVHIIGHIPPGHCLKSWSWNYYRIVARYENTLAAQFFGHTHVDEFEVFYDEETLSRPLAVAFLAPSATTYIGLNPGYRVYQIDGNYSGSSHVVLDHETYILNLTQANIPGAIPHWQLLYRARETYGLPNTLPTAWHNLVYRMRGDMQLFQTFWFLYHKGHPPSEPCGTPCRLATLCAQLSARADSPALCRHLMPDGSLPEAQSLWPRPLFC
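Steps: dispense placental human ASM, pin compound, wait 10 min at room temperature, add HMU-PC0 substrate at 9 uM final, incubate 60 min at 37 °C, add stop solution raising pH to 10, read fluorescence.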
HepG2 tox: kills HepG2 cells in TGF-b inhibitor counter-screen; HepG2 CAGA-GFP viability, ATP luminescence, 18 h; Potency, µM (titrated, usually from 46.1 µM), hits mostly cytotoxic; actives 0.76% (n = 410,000); AID 588856
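CellTiter-Glo luminescence gave cytotoxicity after 18 hours at 37 degrees C. The cells were HepG2 CAGA-GFP in 1% FBS DMEM, stimulated with 500 pg/mL TGF-beta after compound addition. %Activity was normalised to no-cell wells (complete cell-killing) and DMSO (no toxicity), and curves were fitted and classified.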
IL1B secr inh: inflammasome signaling inhibition, IL-1 beta readout. THP-1 LPS/ATP IL-1B secretion, AlphaLISA, 16 h; hits give low values. activity change, % at 57.5 µM. actives 4.7% (n = 360,000); in the data active = activity change below about -50%; inconclusive = mostly about -30% to -49%
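THP-1 cells pretreated 1 hr with compounds (up to 57.5 uM final), then stimulated with LPS (250 ng/mL final) plus ATP (1.25 mM final); secreted IL-1B measured by AlphaLISA after 16 hr, decreased signal indicating inhibition.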
TGFb SMAD3 inh: inhibitors of TGF-b signaling; HepG2 CAGA-GFP TGF-b/SMAD3 reporter, GFP fluorescence, 18 h; TGF-beta stimulated, 500 pg/mL final; Potency, µM (top dose mostly 46.1 µM), usual class: inhibitors; actives 1.2% (n = 410,000); AID 588855; note: nearly all actives have a fitted effect of over 65% in size
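HEPG2 CAGA-GFP cells (1000/well, DMEM with 1% FBS) were pre-incubated 2 h at 37 degrees C, given compound by pin tool, then stimulated with TGF-beta at 500 pg/mL final for 18 h before per-cell GFP fluorescence imaging.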
TDP1 cell noCPT: qHTS for Inhibitors of human tyrosyl-DNA phosphodiesterase 1 (TDP1): qHTS in cells in absence of CPT | DT40 Tdp1-/- hTDP1 cells, no CPT, ATP luminescence, 48 h | Potency, µM (series often up to 46.2 µM), usual class: inhibitors | actives 15% (n = 420,000) | AID 686978, 2013; note: nearly all actives have a fitted effect of over 55% in size
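Growth kinetics read by CellTiter-Glo luminescence after ≥48 hr at 37 °C. Cells: DT40 Tdp1-/- stably carrying human TDP1, 400 per well, compound exposure in the absence of CPT (DMSO vehicle).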
Hits are given with their value; n = inactive; u = inconclusive; x = not tested or not shown. Unless noted, calls come from the whole dose curve; as a rule, active = well fitted curve in the direction sought with a large enough effect; inconclusive = small, poorly fitted or top-dose-only effect, or another doubt; inactive = no such curve, though single readings can be large; an effect the other way counts as inactive or inconclusive.

SMILES	TDP1 cell CPT	ASM inhibitor	HepG2 tox	IL1B secr inh	TGFb SMAD3 inh	TDP1 cell noCPT
COc1ccc(C(=O)C[n+]2ccc3c(c2)nc(-c2ccccc2)n3C)cc1	12µM	n	n	n	n	8.2µM
Cc1ccc(NC(=O)c2cc(=O)c3ccccc3o2)cc1S(=O)(=O)N1CCOCC1	18µM	n	n	n	n	12µM
N#C/C(C(=O)N1CCCCC1)=C1/N=C(N)c2ccccc21	n	n	n	n	n	n
CSc1ncc(Cl)c(C(=O)Nc2ccc(C)c(C)c2)n1	n	n	n	n	n	n
O=C(NC1CCN(C(=O)Nc2ccc(F)cc2)CC1)c1ccc(F)cc1	n	n	n	n	n	n
Cc1ccc(C)n1-c1c(C(=O)NCCC(C)C)sc2ncccc12	16µM	x	n	x	u	18µM
CCCCC/C=C\CCC(=O)N[C@H]1[C@H](Oc2c3cc4cc2Oc2ccc(cc2Cl)[C@@H](O[C@@H]2O[C@H](CO)[C@@H](O)[C@H](O)[C@H]2NC(C)=O)[C@@H]2NC(=O)[C@H](NC(=O)[C@@H]4NC(=O)[C@H]4NC(=O)[C@@H](Cc5ccc(c(Cl)c5)O3)NC(=O)[C@H](N)c3ccc(O)c(c3)Oc3cc(O)cc4c3)c3ccc(O)c(c3)-c3c(O[C@H]4O[C@H](CO)[C@@H](O)[C@H](O)[C@@H]4O)cc(O)cc3[C@@H](C(=O)O)NC2=O)O[C@H](CO)[C@@H](O)[C@@H]1O	n	x	x	x	x	n
COc1ccc(Br)cc1/C=C(\C(=O)O)c1ccc(S(=O)(=O)N2CCCCC2)s1	n	n	n	n	n	n
COc1ccc(-n2cc(C(=O)O)c3ccccc3c2=O)cc1	n	n	n	n	n	n
Cc1cc(C)cc(S(=O)(=O)Nc2cccc(-c3ccc(N4CCOCC4)nn3)c2)c1	u	x	n	x	n	n
Cc1ccc(C)c(NC(=O)C2CCCN(S(=O)(=O)c3cccnc3)C2)c1 (stereo not drawn)	n	n	n	n	n	n
CCOc1ccc(Cl)cc1-c1cc(C(=O)NCc2ccccc2OC)[nH]n1	u	x	n	n	n	18µM
Cc1ccc(CN2[C@H](C)[C@H](c3ccccc3)OCCS2(=O)=O)cc1	u	x	n	x	n	u
Cc1nc(C)n(CC(O)COc2ccc3cc(Br)ccc3c2)n1 (stereo not drawn)	u	n	n	n	n	u
CCCc1nn2c(=O)cc(COC(=O)c3cccc(NC(=O)c4cccs4)c3)nc2s1	u	x	n	x	n	u
CN(C(=O)C1CC1)C1CCS(=O)(=O)C1 (stereo not drawn)	n	n	n	n	n	n
Cc1cc2n(n1)C(c1ccccc1)CC(c1ccc(Br)cc1)=N2 (stereo not drawn)	16µM	n	n	u	n	u
CC(=O)OCC(=O)C1CCC2C3CCC4=CC(=O)C=CC4(C)C3CCC12C (stereo not drawn)	u	n	n	n	n	u
C[C@@H]1C[C@@H]2OC(=O)[C@]3(C)[C@H]2[C@@H](OC3(C)O)[C@]2(C)C(=O)C=C[C@H]12 (stereo partly drawn)	18µM	n	n	-90	n	u
CCOc1cc2[nH]c(=S)n(C(C)C)c(=O)c2cc1OCC	18µM	n	n	n	n	u
CCCN1CCC(=O)N(C(CSc2ccc(OC)cc2)CC(C)C)CC1 (stereo not drawn)	x	x	n	x	n	x
Cc1ccc(C)c(CN2CCC(CNC(=O)Nc3ccc(F)c(Cl)c3)CC2)c1	29µM	n	18µM	-92	u	u
CCN1C(=O)[C@H]2[C@@H](c3ccc(C(F)(F)F)cc3)N[C@]3(CCCN(Cc4ccc(C(F)(F)F)cc4)C3=O)[C@H]2C1=O	12µM	x	n	n	n	12µM
C[N+]1(CCC(=O)c2ccccc2)CCCCC1	3.3µM	n	n	n	u	2.6µM
O=C(COC(=O)CNC(=O)c1ccccc1F)NCCC1=CCCCC1	n	n	n	n	n	n
SMILES	TDP1 cell CPT	ASM inhibitor	HepG2 tox	IL1B secr inh	TGFb SMAD3 inh	TDP1 cell noCPT
O=C(Nc1ccc(S(=O)(=O)N2CCC(c3nc4ccccc4s3)CC2)cc1)c1ccc(F)cc1	n	x	n	x	n	n
N#CCCn1c(O)c(N=NC(=O)CNC(=O)c2cccs2)c2ccccc21	n	n	n	n	n	n
Cc1onc(-c2c(F)cccc2Cl)c1C(=O)OCc1nnc(-c2ccccc2)o1	n	n	n	n	n	u
COc1cc(Cl)c(C)cc1NC(=O)c1cc(S(=O)(=O)N2CCCC2)ccc1F	n	x	n	x	n	n
COc1ccccc1/C=C/C=N/n1c(-c2ccc(Cl)cc2)n[nH]c1=S	u	n	n	n	n	16.4µM
CCC(C(=O)O)N1C(=O)C2CCCCC2C1=O (stereo not drawn)	n	n	n	n	n	n
CC(C)(C)c1nc2c(C#N)c(-c3ccc(Cl)cc3)ccn2n1	35µM	n	n	n	n	20µM
O=C1C=CC[C@H](/C=C/C[C@@H](O)C[C@H](O)CCc2ccccc2)O1	u	n	n	-96.5	n	u
C#Cc1cccc(-n2nnc(C(=O)OC)c2-c2ccccc2)c1	n	n	n	n	n	u
O=C(Nc1ccccc1)Nc1ccccc1C(=O)NCC1CC1	n	n	n	n	n	n
CCS(=O)(=O)c1nc(S(=O)(=O)c2ccc(C)cc2)c(NCc2ccccc2Cl)s1	16µM	x	n	x	n	10µM
CN(Cc1ccc(Cl)cc1Cl)C(=O)CCNC(=O)c1ccco1	n	n	n	n	n	n
COCC(=O)N1CCC2(CCN(Cc3ccc(C#N)cc3)CC2)CC1	n	x	x	x	x	n
COCCCNC(=O)C[C@H]1C[C@H](C(=O)N(C(C)C)C(C)C)[C@@]2(C)c3[nH]c4cc(CCC(=O)N(C)C)ccc4c3CCN2C1=O	n	n	n	n	n	n
Cc1ccc(S(=O)(=O)c2cn(C)c3cc(N4CCCC4)c(F)cc3c2=O)c(C)c1	u	x	n	x	n	23µM
CN(C)CCCNc1oc(-c2ccc(Cl)cc2)nc1S(=O)(=O)c1ccccc1	15µM	n	n	n	u	16µM
CCOc1ccc(NC(=S)N(CCN2CCOCC2)Cc2cc3cc4c(cc3[nH]c2=O)OCCO4)cc1	u	n	n	-53	n	n
CN(c1ccccc1)S(=O)(=O)c1cccc(NC(=O)CSc2nnc(N)s2)c1	8.2µM	n	n	n	n	8.2µM
C[C@@H]1C[C@H]2[C@@H]3C[C@H](F)C4=CC(=O)C(Cl)=C[C@]4(C)[C@@]3(F)[C@@H](O)C[C@]2(C)[C@@]1(O)C(=O)CO	u	x	x	x	x	16.8µM
[2H]C(CCOS(N)(=O)=O)c1ccc(C(C)(C)C)cc1 (stereo not drawn)	20.6µM	n	n	n	u	20.6µM
N[C@@H](C(=O)O)c1cc(O)ccc1Cl	2.4µM	x	x	x	x	1.2µM
CC1CCN(C(=O)c2[nH]cnc2C(=O)NCCCCCNC(=O)OC(C)(C)C)CC1	u	n	n	n	u	n
Cc1ccc(CS(=O)Cc2ccc(C(=O)NCc3ccccc3Br)o2)cc1 (stereo not drawn)	u	n	n	u	n	n
